In PubChem BioAssay AID504652 (National Center for Advancing Translational Sciences (NCATS), 2011):
Screen size: about 360,000 compounds; about 11,000 (3.1%) were called active. The entries come from a sample that favours actives as a whole. A number with no mark means an inactive call. Cut-off read from the data, not from the text of the source: active = activity change below about -30%; inactive = the rest.

molecular target: D(1A) dopamine receptor (Homo sapiens) (UniProt P21728); assay: Antagonist of Human D 1 Dopamine Receptor: qHTS; conditions: HEK293 TREx D1 cells, calcium flux, dopamine EC80; at 10 µM; hits give low values
In short: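 Calcium flux readout: force-coupled, inducible Hek293 Trex D1 line, cells induced overnight at 30 C with tetracycline, dye-loaded 30–90 min at RT. Antagonism scored against EC80 dopamine challenge given 180 s after compound.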
% is set by controls: 0 for no effect and ±100 for the full control effect.

D(1A) dopamine receptor (Homo sapiens), sequence (P21728 whole entry, looked up): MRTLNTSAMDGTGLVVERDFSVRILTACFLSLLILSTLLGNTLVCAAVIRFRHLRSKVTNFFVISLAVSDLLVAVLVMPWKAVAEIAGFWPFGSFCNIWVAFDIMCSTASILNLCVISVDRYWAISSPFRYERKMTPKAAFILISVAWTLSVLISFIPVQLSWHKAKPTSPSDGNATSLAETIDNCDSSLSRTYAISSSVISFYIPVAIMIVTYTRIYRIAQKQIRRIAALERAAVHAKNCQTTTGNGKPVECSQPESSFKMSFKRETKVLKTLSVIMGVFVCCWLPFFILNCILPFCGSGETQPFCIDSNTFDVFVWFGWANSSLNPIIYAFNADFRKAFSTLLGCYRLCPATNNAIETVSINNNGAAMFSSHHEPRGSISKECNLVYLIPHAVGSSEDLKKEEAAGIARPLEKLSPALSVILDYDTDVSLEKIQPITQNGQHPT

Q: For `CC(C)C(NC(=O)c1cccc(S(=O)(=O)N2CCOCC2)c1)C(=O)NCCc1ccccn1` (stereo unspecified), which activity change, negative = inhibition is on record?
A: The activity change, negative = inhibition was 10.6%.

Q: Which activity change, negative = inhibition does the source give for `Cc1cc(C)cc(OC(C)C(=O)Nc2nc3c(s2)CCCC3)c1` (stereo unspecified) here?
A: The activity change, negative = inhibition was 3%.

Q: `O=[S+]([O-])(c1ccc2c(c1)OCCO2)N1CCN([S+](=O)([O-])c2c(Cl)cc(Cl)cc2Br)CC1` was tested. Which activity change, negative = inhibition did it give?
A: Its activity change, negative = inhibition is -16.4%.

Q: `NS(=O)(=O)c1ccc(CNC(=O)c2cnccn2)cc1` was tested. Which activity change, negative = inhibition did it give?
A: Its activity change, negative = inhibition is 9.99%.

Q: With `Cn1c(=O)cc(OCC(=O)N2CCN(c3ccccc3)CC2)c2ccccc21` as the molecule, how does the activity change, negative = inhibition read?
A: Its activity change, negative = inhibition is -4.64%.

Q: With `O=C(Nc1ccc2c(c1)OCCO2)C1CCCC1` as the molecule, how does the activity change, negative = inhibition read?
A: Its activity change, negative = inhibition is -32.7% (active).

Q: For `COc1ccccc1CNC(=O)COc1ccc(C)nc1[N+](=O)[O-]`, which activity change, negative = inhibition is on record?
A: Its activity change, negative = inhibition is 4.17%.

Q: Which activity change, negative = inhibition does the source give for `COC(=O)C1=CN(C)C=C(C(=O)OC)C1c1ccc(Cl)cc1Cl` here?
A: The activity change, negative = inhibition was -50.3% (active).

Q: For `CC(Nc1ccc(-c2nc(-c3ccco3)no2)cc1[N+](=O)[O-])c1ccccc1` (stereo unspecified), which activity change, negative = inhibition is on record?
A: Its activity change, negative = inhibition is -5.4%.

Q: How did the activity change, negative = inhibition turn out when `CCCN(CCC)S(=O)(=O)c1ccc(C(=O)Nc2sc3c(c2C(=O)OC)CCN(CC)C3)cc1` was run?
A: Its activity change, negative = inhibition is 27%.

Q: For `O=S(=O)(c1ccc2c(c1)OCCO2)N1CCN(S(=O)(=O)c2cc(F)ccc2F)CC1`, which activity change, negative = inhibition is on record?
A: Its activity change, negative = inhibition is -3.7%.

Q: For `CC(=O)Nc1ccc(/C=N/Nc2ccc(C(=O)c3c(C)cc4ccccn34)cc2[N+](=O)[O-])cc1`, which activity change, negative = inhibition is on record?
A: Its activity change, negative = inhibition is -18.5%.

Q: `CCOc1c(OC)cccc1C(=O)NCC1(c2ccccc2)CCCC1` was tested. Which activity change, negative = inhibition did it give?
A: The activity change, negative = inhibition was 19%.

Q: Which activity change, negative = inhibition does the source give for `O=C(NC1CCN(Cc2ccccc2)CC1)c1cc(Br)c(Br)[nH]1` here?
A: The activity change, negative = inhibition was -71.3% (active).

Q: `COC(=O)c1sccc1NC(=O)CCC1CCCC1` was tested. Which activity change, negative = inhibition did it give?
A: Its activity change, negative = inhibition is 1.13%.

Q: `Cc1ccc(NC(=O)NC(C)c2c(-n3cccc3)sc(C)c2C)c(C)c1` (stereo unspecified) was tested. Which activity change, negative = inhibition did it give?
A: The activity change, negative = inhibition was -16%.

Q: How did the activity change, negative = inhibition turn out when `Cc1c(C)n(Cc2ccc(Cl)cc2)c2ccc(C(=O)NCCc3ccc(S(N)(=O)=O)cc3)cc12` was run?
A: Its activity change, negative = inhibition is -36.4% (active).

Q: With `Cc1ccc(NC(=O)c2cn3c4c(ccc(Cl)c4c2=O)OC(C)C3)cc1C` (stereo unspecified) as the molecule, how does the activity change, negative = inhibition read?
A: The activity change, negative = inhibition was -1.66%.

Q: `COc1ccc(-n2c(SCC(=O)NCc3ccco3)nnc2-c2c[nH]c3ccccc23)cc1` was tested. Which activity change, negative = inhibition did it give?
A: Its activity change, negative = inhibition is -90% (active).

Q: `COc1cc(OC)cc(-c2nc3nc(C)c(CCC(=O)NCc4ccco4)c(C)n3n2)c1` was tested. Which activity change, negative = inhibition did it give?
A: Its activity change, negative = inhibition is -2.94%.

Q: `COc1ccc(NC(=O)c2cnc(Nc3ccc(C)c(Cl)c3)c3ccccc23)cc1OC` was tested. Which activity change, negative = inhibition did it give?
A: The activity change, negative = inhibition was 0.261%.

Q: `COc1ccc(S(=O)(=O)c2cn(C)c3cc(N4CCCCC4)c(F)cc3c2=O)cc1` was tested. Which activity change, negative = inhibition did it give?
A: Its activity change, negative = inhibition is -5.11%.

Q: How did the activity change, negative = inhibition turn out when `COc1ccc(CN(C)C(=O)CC(c2ccccc2)c2ccccc2)cc1` was run?
A: Its activity change, negative = inhibition is -31.6% (active).

Q: Which activity change, negative = inhibition does the source give for `CCOc1ccc(NC(=O)c2cc(S(=O)(=O)N3CCCC3)c[nH]2)cc1` here?
A: The activity change, negative = inhibition was -12.2%.

Q: With `COc1ccc(CCNC(=O)c2cnc3sc(N4CCCCCC4)nn3c2=O)cc1OC` as the molecule, how does the activity change, negative = inhibition read?
A: The activity change, negative = inhibition was -6.51%.

Q: With `CC(C)c1ccc(C2C(C(=O)c3ccco3)=C(O)C(=O)N2CC2CCCO2)cc1` (stereo unspecified) as the molecule, how does the activity change, negative = inhibition read?
A: Its activity change, negative = inhibition is -6.37%.

Q: With `c1ccc(-c2csc(N3CCc4ccccc4C3)n2)cc1` as the molecule, how does the activity change, negative = inhibition read?
A: Its activity change, negative = inhibition is 4.74%.

Q: Which activity change, negative = inhibition does the source give for `C[C@H](NC(=O)c1nc[nH]c1C(=O)NCC(=O)OC(C)(C)C)C(=O)OCc1ccccc1` here?
A: The activity change, negative = inhibition was -24.2%.

Q: `CCOC(=O)C1CCN(C(=O)CSc2c3c(nc4ccc(Cl)cc24)CCCC3)CC1` was tested. Which activity change, negative = inhibition did it give?
A: The activity change, negative = inhibition was -13.5%.

Q: With `COc1ccccc1C(=O)Nc1ccnn1C1CCN(Cc2cnn(C)c2)CC1` as the molecule, how does the activity change, negative = inhibition read?
A: The activity change, negative = inhibition was 1.08%.

Q: With `O=C(Nc1ccccc1F)c1ccccc1-c1ccc(C(F)(F)F)cc1` as the molecule, how does the activity change, negative = inhibition read?
A: Its activity change, negative = inhibition is -10%.

Q: `CC(Sc1nnc(-c2cccs2)n1C1CC1)C(=O)NCC1CCCO1` (stereo unspecified) was tested. Which activity change, negative = inhibition did it give?
A: Its activity change, negative = inhibition is -30.6% (active).

Q: `COc1ccc(C(=O)NC2CC2)cc1OC1CCN(C/C=C/c2ccccc2)CC1` was tested. Which activity change, negative = inhibition did it give?
A: Its activity change, negative = inhibition is -56.2% (active).

Q: `COCCCNC(=S)N1CCCC(c2nc3cc(C)c(C)cc3[nH]2)C1` (stereo unspecified) was tested. Which activity change, negative = inhibition did it give?
A: Its activity change, negative = inhibition is -12%.

Q: How did the activity change, negative = inhibition turn out when `Cc1cc(C)cc(-n2c(SCC(=O)NCC3CCCO3)nc3c([nH]c4ccccc43)c2=O)c1` (stereo unspecified) was run?
A: The activity change, negative = inhibition was -4.35%.

Q: `CC(C)NC(=O)C1CCC(Cn2c(=O)c3sccc3n(Cc3ccc(F)cc3)c2=O)CC1` (stereo unspecified) was tested. Which activity change, negative = inhibition did it give?
A: Its activity change, negative = inhibition is 0.886%.

Q: `COc1ccc(/C=C/c2nc(C#N)c(NCc3ccc(F)cc3)o2)cc1OC` was tested. Which activity change, negative = inhibition did it give?
A: The activity change, negative = inhibition was -16%.

Q: `Cc1ccccc1C(=O)NCc1nc(-c2ccc(Cl)cc2)no1` was tested. Which activity change, negative = inhibition did it give?
A: Its activity change, negative = inhibition is -7.49%.

Q: `Cc1cccc(NC(=O)N2CCC(CN3CCc4ccccc4C3)CC2)c1C` was tested. Which activity change, negative = inhibition did it give?
A: Its activity change, negative = inhibition is 3.23%.

Q: With `CCOc1cc(NC(=O)Nc2ccccc2)c(OCC)cc1NC(=O)CC` as the molecule, how does the activity change, negative = inhibition read?
A: The activity change, negative = inhibition was 0.545%.

Q: Which activity change, negative = inhibition does the source give for `CC(C)c1ccc(NC(=O)c2cc(S(=O)(=O)N3CCc4ccccc4C3)ccc2F)cc1` here?
A: The activity change, negative = inhibition was 3.76%.

Q: Which activity change, negative = inhibition does the source give for `CSc1ccc(NC(=O)Cn2nnnc2-c2ccccc2F)cc1` here?
A: Its activity change, negative = inhibition is -8.36%.

Q: With `O=c1c2ccccc2n(Cc2cccc(Cl)c2)c(=O)n1Cc1ccccc1` as the molecule, how does the activity change, negative = inhibition read?
A: The activity change, negative = inhibition was -3.55%.

Q: Which activity change, negative = inhibition does the source give for `COc1ccc(Cn2c(C(=O)O)c(CNCc3cccc(OC)c3)c3ccc(C)cc32)cc1` here?
A: The activity change, negative = inhibition was 8.54%.

Q: Which activity change, negative = inhibition does the source give for `Nc1ccc(C(=O)N2CCN(S(=O)(=O)c3ccc(Cl)cc3)CC2)cc1[N+](=O)[O-]` here?
A: The activity change, negative = inhibition was -1.4%.

Q: How did the activity change, negative = inhibition turn out when `Cc1ccc(C(=O)N2CCN(S(=O)(=O)N3CCOCC3)CC2)cc1` was run?
A: Its activity change, negative = inhibition is -3.63%.

Q: With `CCN(CC(=O)NCc1cccs1)C(=O)c1ccc(OC)c(S(=O)(=O)N2CCOCC2)c1` as the molecule, how does the activity change, negative = inhibition read?
A: Its activity change, negative = inhibition is 2.75%.

Q: `CSc1cccc(NC(=O)CN2C(=O)CCc3cc(S(=O)(=O)N4CCCCC4)ccc32)c1` was tested. Which activity change, negative = inhibition did it give?
A: Its activity change, negative = inhibition is -0.775%.

Q: With `CCC1CCCCN1C(=O)Cn1c(=O)n(CCCCCC(=O)NCc2ccccc2)c(=O)c2sccc21` (stereo unspecified) as the molecule, how does the activity change, negative = inhibition read?
A: The activity change, negative = inhibition was -26.9%.

Q: With `Cc1ccc2c(cnn2C(=O)CCC(=O)NC2CCCC2)c1` as the molecule, how does the activity change, negative = inhibition read?
A: Its activity change, negative = inhibition is -47.2% (active).

Q: How did the activity change, negative = inhibition turn out when `Cc1nn(C(=O)c2c(F)cccc2F)c(C)c1S(=O)(=O)N1CCOCC1` was run?
A: Its activity change, negative = inhibition is 10.5%.

Q: `Cc1ccc(NC(=O)Nc2sc3nc4n(c(=O)c3c2C)CCC(C)CC4)c(Cl)c1` (stereo unspecified) was tested. Which activity change, negative = inhibition did it give?
A: The activity change, negative = inhibition was 10.9%.

Q: For `Cc1ccc(C)c(S(=O)(=O)Nc2cc(C)on2)c1`, which activity change, negative = inhibition is on record?
A: The activity change, negative = inhibition was -1.84%.

Q: With `O=S(=O)(c1ccc(Br)cc1)N1CCC(c2nc3ccccc3[nH]2)CC1` as the molecule, how does the activity change, negative = inhibition read?
A: Its activity change, negative = inhibition is -31.8% (active).

Q: For `Cn1c(=O)sc2cc(NS(=O)(=O)c3ccc(C(C)(C)C)cc3)ccc21`, which activity change, negative = inhibition is on record?
A: Its activity change, negative = inhibition is 6.14%.

Q: For `N#C/C(=C\c1cccnc1)C(=O)Nc1ccc(SC(F)F)cc1`, which activity change, negative = inhibition is on record?
A: The activity change, negative = inhibition was -35.7% (active).
